Where a name gives a salt, the structure may show the parent alone.

The test has as its system Saccharomyces cerevisiae BY4741 SeMeCo community. The test is described as follows: z-score of subpopulation abundance vs DMSO median, subpopulation auxotrophic for HLM; higher = larger share of this subpopulation than in DMSO controls. The note with it: 10 µM; 24 h; SM minimal medium; subpopulation (auxotrophy): HLM. The procedure: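 Fluorescent four-plasmid SeMeCo (self-establishing metabolically cooperating S. cerevisiae BY4741 community; plasmids pH-mRuby2, pL-mWasabi, pU-eCFP, pM-TagRFP657) was grown 24 h in minimal SM medium with each Selleck FDA-approved drug at 10 µM in 384-well plates. Cells were fixed and imaged by high-content confocal microscopy. For each auxotrophic subpopulation (and the prototroph), a z-score gives the deviation from the DMSO vehicle-control population median.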
As for `Cn1nnnc1SCC1=C(C(=O)O)N2C(=O)[C@@H](NC(=O)[C@H](OC=O)c3ccccc3)[C@H]2SC1` [Cefamandole nafate], the “z-score of subpopulation abundance” value was -0.57.

With `O=C1c2cccc3c2[C@H](CCC3)CN1[C@@H]1CN2CCC1CC2` [Palonosetron HCl], the “z-score of subpopulation abundance” value was -0.58.

`C#C[C@]1(O)CC[C@H]2[C@@H]3CCc4cc(O)ccc4[C@H]3CC[C@@]21C` [Ethinyl Estradiol]: the “z-score of subpopulation abundance” value is -0.72.

As for `Clc1ccc(C(Cn2ccnc2)OCc2ccsc2Cl)c(Cl)c1` (stereo not given) [Tioconazole], the “z-score of subpopulation abundance” value was determined as 20.

Turning to `Oc1ccc(C2CNCCc3c2cc(O)c(O)c3Cl)cc1` (stereo not given) [Fenoldopam mesylate], the “z-score of subpopulation abundance” value is 0.63.

In the case of `Clc1ccccc1C(c1ccccc1)(c1ccccc1)n1ccnc1` [Clotrimazole], the “z-score of subpopulation abundance” value was found to be 15.2.

On to `OCc1ccc(Cl)cc1Cl` [2,4-dichlorobenzyl alcohol], for which the “z-score of subpopulation abundance” value was 0.03.

For the compound `Cc1cccc(C#Cc2ccccc2)n1`, the “z-score of subpopulation abundance” value is -0.43.

Regarding `COc1ccc2cc3[n+](cc2c1OC)CCc1cc2c(cc1-3)OCO2` [Berberine Sulfate], the “z-score of subpopulation abundance” value came out at 0.13.

For `c1cnc(N2CCN(Cc3ccc4c(c3)OCO4)CC2)nc1` [Piribedil], the “z-score of subpopulation abundance” value stood at 1.03.

As to `CS(=O)(=O)c1ccc([C@@H](O)[C@@H](CO)NC(=O)C(Cl)Cl)cc1` [Thiamphenicol], the “z-score of subpopulation abundance” value is -0.85.

As to `COCC(=O)Nc1cc(Sc2ccccc2)ccc1N=C(NC(=O)OC)NC(=O)OC` [Febantel], the “z-score of subpopulation abundance” value was 0.64.

`CO/N=C(\C(=O)N[C@@H]1C(=O)N2C(C(=O)O)=C(CSC(=O)c3ccco3)CS[C@H]12)c1csc(N)n1` [Ceftiofur]: the “z-score of subpopulation abundance” value worked out at 0.23.

Consider `C/C=C1\[C@H]2C=C(C)C[C@]1(N)c1ccc(=O)[nH]c1C2` [(-)-Huperzine A (HupA)], for which the “z-score of subpopulation abundance” value was -0.61.

In the case of `CCCCC(=O)O[C@H]1CC[C@H]2[C@@H]3CCc4cc(O)ccc4[C@H]3CC[C@]12C` [Estradiol valerate], the “z-score of subpopulation abundance” value is -0.87.

Consider `CCN1CCN(C(=O)N[C@@H](C(=O)N[C@@H]2C(=O)N3[C@@H]2SC(C)(C)[C@@H]3C(=O)O)c2ccccc2)C(=O)C1=O` [Piperacillin Sodium], for which the “z-score of subpopulation abundance” value was found to be 0.59.

Turning to `Cc1cc(CC(C)CC(C)(C)C)n(O)c(=O)c1` (stereo not given) [Piroctone Olamine], the “z-score of subpopulation abundance” value was 39.5.

As for `CC1=Nc2ccc(Cl)cc2S(=O)(=O)N1` [Diazoxide], the “z-score of subpopulation abundance” value was -1.55.

As to `Fc1ccc(C(c2ccc(F)cc2)N2CCN(C/C=C/c3ccccc3)CC2)cc1` [Flunarizine 2HCl], the “z-score of subpopulation abundance” value turned out to be 1.25.

Consider `CCCc1nn(C)c2c(=O)[nH]c(-c3cc(S(=O)(=O)N4CCN(C)CC4)ccc3OCC)nc12` [Sildenafil Mesylate], for which the “z-score of subpopulation abundance” value was -0.78.

As for `O=C1CCc2ccc(OCCCCN3CCN(c4cccc(Cl)c4Cl)CC3)cc2N1` [Aripiprazole], the “z-score of subpopulation abundance” value was found to be 0.77.

For `Nc1nc(/C(=C/CC(=O)O)C(=O)N[C@@H]2C(=O)N3C(C(=O)O)=CCS[C@H]23)cs1` [Ceftibuten dihydrate], the “z-score of subpopulation abundance” value was determined as 0.65.

Turning to `COc1ccccc1OCC(O)CN1CCN(CC(=O)Nc2c(C)cccc2C)CC1` (stereo not given) [Ranolazine 2HCl], the “z-score of subpopulation abundance” value was -0.72.

For the compound `COC(=O)Nc1nc2cc(Sc3ccccc3)ccc2[nH]1` [Fenbendazole], the “z-score of subpopulation abundance” value was -0.31.

As to `Cc1ccc(C(=O)C(C)CN2CCCCC2)cc1` (stereo not given) [Tolperisone HCl], the “z-score of subpopulation abundance” value is -0.48.

Turning to `O=C(NCCO[N+](=O)[O-])c1cccnc1` [Nicorandil], the “z-score of subpopulation abundance” value was -0.83.

Regarding `CCCN[C@H]1CCc2nc(N)sc2C1` [Pramipexole dihydrochloride], the “z-score of subpopulation abundance” value was -0.79.

Turning to `Clc1ccc(COC(Cn2ccnc2)c2ccc(Cl)cc2Cl)c(Cl)c1` (stereo not given) [Miconazole Nitrate], the “z-score of subpopulation abundance” value came to 19.4.

Consider `CC1(C)S[C@@H]2[C@H](NC(=O)[C@H](N)c3ccccc3)C(=O)N2[C@H]1C(=O)O` [Ampicillin sodium], for which the “z-score of subpopulation abundance” value was -0.99.

With `CCC(=O)c1c(O)cc(O)cc1O` [Flopropione], the “z-score of subpopulation abundance” value was found to be 0.03.

In the case of `Cc1ccc(Nc2c(F)cccc2Cl)c(CC(=O)O)c1` [Lumiracoxib], the “z-score of subpopulation abundance” value worked out at 3.33.

`CO[C@@]1(NC(=O)Cc2cccs2)C(=O)N2C(C(=O)O)=C(COC(N)=O)CS[C@@H]21` [Cefoxitin sodium]: the “z-score of subpopulation abundance” value was -0.9.

In the case of `NCC[C@H](O)C(=O)N[C@@H]1C[C@H](N)[C@@H](O[C@H]2O[C@H](CN)[C@@H](O)[C@H](O)[C@H]2O)[C@H](O)[C@H]1O[C@H]1O[C@H](CO)[C@@H](O)[C@H](N)[C@H]1O` [Amikacin hydrate], the “z-score of subpopulation abundance” value came to 0.82.

Turning to `CCC(=O)Oc1ccc2c(c1)CCC1C2CCC2(C)C(OC(=O)CC)CCC12` (stereo not drawn) [Estradiol dipropionate(17-Beta-Estradiol-3,17-Dipropionate)], the “z-score of subpopulation abundance” value is -0.83.

Regarding `COC(=O)C1=C(C)NC(C)=C(C(=O)OC(C)(C)CN(C)CCC(c2ccccc2)c2ccccc2)C1c1cccc([N+](=O)[O-])c1` (stereo not given) [Lercanidipine], the “z-score of subpopulation abundance” value turned out to be 1.04.

Regarding `CCCCN(CCCC)CC(O)c1cc(Cl)cc2c1-c1ccc(Cl)cc1/C2=C/c1ccc(Cl)cc1` (stereo not given) [Lumefantrine], the “z-score of subpopulation abundance” value is -0.39.

`Cc1cc(-c2ccc(/N=N/c3ccc4c(S(=O)(=O)O)cc(S(=O)(=O)O)c(N)c4c3O)c(C)c2)ccc1/N=N/c1ccc2c(S(=O)(=O)O)cc(S(=O)(=O)O)c(N)c2c1O` [Evans Blue]: the “z-score of subpopulation abundance” value was -2.86.

For `CCN(CC)CCOC(=O)c1ccc(N)cc1Cl` [Chloroprocaine HCl], the “z-score of subpopulation abundance” value was -0.23.

Consider `O=c1[nH]cc(F)c(=O)[nH]1` [Fluorouracil (5-Fluoracil, 5-FU)], for which the “z-score of subpopulation abundance” value amounted to 22.3.

In the case of `NCC[C@H](O)C(=O)N[C@@H]1C[C@H](N)[C@@H](O[C@H]2O[C@H](CN)[C@@H](O)[C@H](O)[C@H]2O)[C@H](O)[C@H]1O[C@H]1O[C@H](CO)[C@@H](O)[C@H](N)[C@H]1O` [Amikacin disulfate], the “z-score of subpopulation abundance” value is -0.68.
